# Where “and” joins values, the source holds several entries; their conditions need not be identical. Equal values may be shown once. Records with an inconclusive call do not appear. A structure can be active in one record and inactive in another. Unmarked numbers belong to inactive results. Calls of active or inactive are those of the source. Unless noted, calls follow the shape of the dose curve; as a rule, active = well fitted curve in the direction sought with a large enough effect; inconclusive = small, poorly fitted or top-dose-only effect, or another doubt; inactive = no such curve, though single readings can be large; an effect the other way counts as inactive or inconclusive.
# Legend:
# [1] = target: Cellular tumor antigen p53 (Homo sapiens) (UniProt P04637); assay: Primary qHTS for small molecule compounds that upregulate eGFP-tagged delta133p53alpha (in N-terminal) cells. (AID 2060322); conditions: NCI-H358 eGFP-delta133p53alpha fluorescence, 24 h; activation: stronger effect = higher value; also: nearly all actives have a fitted effect of over 75% in size; also: potency is read from the fitted curve at half-maximal effect;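 as to activation: series mostly up to about 56 µM; 0% = DMSO vehicle and 100% = reference activator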
# Cellular tumor antigen p53 (Homo sapiens), sequence (P04637 whole entry, looked up): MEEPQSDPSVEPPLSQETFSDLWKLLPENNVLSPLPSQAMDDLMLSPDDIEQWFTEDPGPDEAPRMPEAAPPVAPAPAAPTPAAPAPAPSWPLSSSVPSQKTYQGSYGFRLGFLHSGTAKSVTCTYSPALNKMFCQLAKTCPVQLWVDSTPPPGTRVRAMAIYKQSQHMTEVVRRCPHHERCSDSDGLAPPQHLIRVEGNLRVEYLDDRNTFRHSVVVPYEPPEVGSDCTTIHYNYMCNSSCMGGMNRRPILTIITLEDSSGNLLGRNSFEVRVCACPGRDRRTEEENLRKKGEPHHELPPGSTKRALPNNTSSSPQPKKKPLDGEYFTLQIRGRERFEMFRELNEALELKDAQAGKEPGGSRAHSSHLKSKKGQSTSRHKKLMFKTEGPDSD
# Summary of the method: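 NCI-H358 cells pre-induced 24 h with 10 ng/ml doxycycline to express N-terminal eGFP-delta133p53alpha, then dosed 24 h at 37C without doxycycline; fixed, Hoechst-stained, GFP intensity by laser scanning cytometry, normalized to DMSO (0%) and 57.5 uM 5-azacytidine (100%).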
# [2] = BET inhibitor-based combinations targeting novel dependencies in MECOM-rearranged (r) AML: SET-2 cell line (AID 2202231); conditions: SET-2 AML cells viability, CellTiter-Glo luminescence, 48 h; viability: stronger effect = lower value, concentration not given here; also: nearly all actives have a fitted effect of over 35% in size; also: potency is read from the fitted curve at half-maximal effect;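 as to viability: plate controls were DMSO treated cells for no effect and wells without cells for full effect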
# Summary of the method: (§1)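 AML cell lines seeded at 500 cells/well, treated with 11-point dose curves for 48 h. Viability by CellTiter-Glo luminescence, normalised to DMSO and empty wells; activity expressed as AUC and per-cell-line Z-transformed AUC.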
# [3] = BET inhibitor-based combinations targeting novel dependencies in MECOM-rearranged (r) AML: OCI-AML3 cell line (AID 2202232); conditions: Potency: OCI-AML3 viability; also: nearly all actives have a fitted effect of over 35% in size; also: potency is read from the fitted curve at half-maximal effect
# Summary of the method: as §1
# [4] = BET inhibitor-based combinations targeting novel dependencies in MECOM-rearranged (r) AML: MV-4-11 cell line (AID 2202233); also: nearly all actives have a fitted effect of over 45% in size; also: potency is read from the fitted curve at half-maximal effect
# Summary of the method: (§2)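 Cells at 500/well were exposed for 48 hr to MIPE v5.0 drugs as 11-point dose curves. Viability was read by CellTiter-Glo luminescence and normalized to DMSO and empty-well controls. Activity was expressed as AUC and per-cell-line Z-AUC.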
# [5] = BET inhibitor-based combinations targeting novel dependencies in MECOM-rearranged (r) AML: AML-194 cell line (AID 2202237; also: nearly all actives have a fitted effect of over 40% in size; also: potency is read from the fitted curve at half-maximal effect)
# Summary of the method: as §1
# [6] = target: Cellular tumor antigen p53 (Homo sapiens) (UniProt P04637); assay: Primary qHTS for small molecule compounds that upregulate eGFP-tagged delta133p53alpha (in C-terminal) cells. (AID 2060324); also: potency is read from the fitted curve at half-maximal effect
# Summary of the method: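 C-terminal eGFP-tagged delta133p53alpha NCI-H358 line; dox-induced (100 ng/ml, 24 h) then plated without dox; compounds pinned in titration, 24 h 37 °C/5% CO2; PFA fix, Hoechst nuclei; GFP by LSC.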
# [7] = BET inhibitor-based combinations targeting novel dependencies in MECOM-rearranged (r) AML: HNT-34 cell line (AID 2202234); also: nearly all actives have a fitted effect of over 35% in size; also: potency is read from the fitted curve at half-maximal effect
# Summary of the method: as §2
# [8] = BET inhibitor-based combinations targeting novel dependencies in MECOM-rearranged (r) AML: AML-191 cell line (AID 2202236; also: nearly all actives have a fitted effect of over 35% in size; also: potency is read from the fitted curve at half-maximal effect)
# Summary of the method: as §1
# [9] = BET inhibitor-based combinations targeting novel dependencies in MECOM-rearranged (r) AML: UCSD-AML1 cell line (AID 2202235); also: nearly all actives have a fitted effect of over 40% in size; also: potency is read from the fitted curve at half-maximal effect
# Summary of the method: as §2
# [10] = target: Aldehyde dehydrogenase, mitochondrial (Homo sapiens) (UniProt P05091); assay: qHTS for Inhibitors of the Aldehyde Dehydrogenase Family (ALDH2) Validation screens (AID 2061302; active = well fitted inhibition curve with a large enough effect; title and protocol of this record describe different tests;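 also: plate controls were DMSO vehicle for no effect and maximal DPI positive control response for full effect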)
structure (smiles),measurement,setting,value
Cc1c(-c2ccc(O)cc2)n(Cc2ccc(OCCN3CCCCCC3)cc2)c2ccc(O)cc12,Potency,[1],38.9 µM (active)
same,activation,[1],-20.9%
same,Potency,[2],23.5 µM (active)
same,Potency,[3],16.6 µM (active)
same,Potency,[4],16.6 µM (active)
same,Potency,[5],26.3 µM (active)
C[C@H](NC(=O)/C(C#N)=C/c1ccc(O)c(O)c1)c1ccccc1,activation,[1],-11.2%
same,Potency,[6],inactive
OCc1cc(C(O)CNCCCCCCOCCCCc2ccccc2)ccc1O (stereo not given),activation,[1],13.4% and 3.4%
same,Potency,[6],inactive
O=C(NCC1CCCCN1)c1cc(OCC(F)(F)F)ccc1OCC(F)(F)F (stereo not given),Potency,[1],27.3 µM (active)
same,activation,[1],9.6%
same,Potency,[4],inactive
same,Potency,[7],inactive
same,Potency,[8],inactive
same,Potency,[5],inactive
Clc1ccccc1CN1CCc2sccc2C1,Potency,[1],17.2 µM (active)
same,activation,[1],16.7%
same,viability,[2],111%
same,Potency,[9],inactive
same,Potency,[8],inactive
same,Potency,[5],inactive
O=c1oc(Cl)c(Cl)c2ccccc12,activation,[1],3%
same,Potency,[6],inactive
COc1cccc2c1[C@@H]1CN(CCCCn3c(=O)[nH]c4c(sc5ncc(-c6ccccc6)nc54)c3=O)C[C@@H]1CO2,activation,[1],-97.6%
same,Potency,[6],inactive
C[n+]1cc2c3c(ccc2c2ccc4cc5c(cc4c21)OCO5)OCO3,Potency,[1],1.9 µM (active) and 2.39 µM (active)
same,Potency,[6],7.57 µM (active)
C=CCN1CCc2c(cc(O)c(O)c2Cl)C(c2ccccc2)C1 (stereo not given),activation,[1],-14.2%
same,Potency,[6],inactive
NC1(C(=O)O)CC1,activation,[1],-6.03%
same,Potency,[6],inactive
C=CC1(C)CC(=O)C2(O)C(C)(O1)C(OC(C)=O)C(O)C1C(C)(C)CCC(O)C12C (stereo not given),activation,[1],-19.1%
same,Potency,[6],inactive
COc1ccc(-c2cc3ncc(C)n3c(Nc3ncccc3C(N)=O)n2)cc1OC,activation,[1],2.48%
same,Potency,[6],10.7 µM (active)
NC(C(=O)N[C@@H]1C(=O)N2C(C(=O)O)=C(Cl)CS[C@H]12)c1ccccc1 (stereo not given in full),activation,[1],6.44%
same,Potency,[6],inactive
same,Potency,[10],inactive
Nc1nc2c(cnn2CCc2ccccc2)c2nc(-c3ccco3)nn12,activation,[1],-28.5%
same,Potency,[6],inactive
same,Potency,[10],inactive
CC(C)[C@H](C(=O)Nc1ccc(C(=O)NO)cc1)c1ccccc1,Potency,[1],30.6 µM (active)
same,activation,[1],66.7%
same,Potency,[3],0.742 µM (active)
same,Potency,[4],0.372 µM (active)
same,Potency,[7],0.833 µM (active)
same,Potency,[9],0.833 µM (active)
same,Potency,[8],0.662 µM (active)
same,Potency,[5],0.833 µM (active)
CC(=O)N(O)CCCCCNC(=O)CCC(=O)N(O)CCCCCNC(=O)CCC(=O)N(O)CCCCCN,Potency,[1],1.36 µM (active)
same,activation,[1],41.2%
same,Potency,[2],20.9 µM (active)
same,Potency,[3],11.8 µM (active)
same,Potency,[4],11.8 µM (active)
same,Potency,[7],9.34 µM (active)
same,Potency,[8],8.33 µM (active)
same,Potency,[5],9.34 µM (active)
O=C(O)C1=CC(=C(c2ccc(O)c(C(=O)O)c2)c2ccc(O)c(C(=O)O)c2)C=CC1=O,activation,[1],-71.6%
same,Potency,[6],inactive
O=C(CCCN1CCC(O)(c2cccc(C(F)(F)F)c2)CC1)c1ccc(F)cc1,activation,[1],13.4% and 14.3%
same,Potency,[6],inactive
same,Potency,[10],inactive
N#C/C(=C\c1ccc(O)c(O)c1)C(=O)c1ccc(O)c(O)c1,activation,[1],-3.67%
same,Potency,[6],inactive
Oc1ccc(/C=C/c2ccc(/C=C/c3ccc(O)cc3)c(Br)c2)cc1,Potency,[1],3.38 µM (active)
same,Potency,[6],inactive
COc1ccc2c(c1OC)C(=O)O[C@@H]2[C@H]1c2c(cc3c(c2OC)OCO3)CCN1C,Potency,[1],21.9 µM (active)
same,Potency,[6],inactive
same,Potency,[10],inactive
Brc1c(Br)c(Br)c2n[nH]nc2c1Br,activation,[1],-52.8%
same,Potency,[6],inactive
CCCCCCCCCC(=O)NC(CN1CCOCC1)[C@H](O)c1ccccc1 (stereo not given in full),activation,[1],-7.14%
same,Potency,[6],inactive
N#C/C(=C\c1ccc(O)c(O)c1)C(=O)NCCc1ccccc1,activation,[1],-26.1%
same,Potency,[6],inactive
N#Cc1cc([N+](=O)[O-])c2sc(C(N)=O)[n+]([O-])c2c1,activation,[1],-56.4%
same,Potency,[6],inactive
CCCn1c(=O)c2[nH]c(-c3ccc(S(=O)(=O)O)cc3)nc2n(CCC)c1=O,activation,[1],-6.22%
same,Potency,[6],inactive
same,Potency,[10],inactive
CN1CCN(CCCN2c3ccccc3Sc3ccc(Cl)cc32)CC1,activation,[1],23.2% and -10.9% and -6.59%
same,Potency,[6],inactive
same,Potency,[10],inactive
COc1ccccc1CN[C@@H]1CCCN[C@@H]1c1ccccc1,activation,[1],-89.1%
same,Potency,[6],inactive
same,Potency,[10],inactive
Oc1cc2c(c(Cl)c1O)CCNCC2c1ccccc1 (stereo not given),activation,[1],-28%
same,Potency,[6],inactive
same,Potency,[10],inactive
O=C1N=C(O)CN1/N=C/c1ccc(-c2ccc([N+](=O)[O-])cc2)o1,activation,[1],5.02% and 6.04%
same,Potency,[6],inactive
NC1(C(=O)O)CCc2cc(C(=O)O)ccc21 (stereo not given),activation,[1],7.39%
same,Potency,[6],inactive
Cc1cc2c(C(C)C)c(O)c(O)c(C=O)c2c(O)c1-c1c(C)cc2c(C(C)C)c(O)c(O)c(C=O)c2c1O,Potency,[1],24.6 µM (active)
same,activation,[1],-36.4%
same,Potency,[2],9.34 µM (active)
same,Potency,[3],9.34 µM (active)
same,Potency,[4],9.34 µM (active)
same,Potency,[9],9.34 µM (active)
same,Potency,[8],9.34 µM (active)
same,Potency,[5],13.2 µM (active)
NNc1nncc2ccccc12,activation,[1],19.2% and 11.4% and 5.29%
same,Potency,[6],inactive
Cc1coc2c1C(=O)C(=O)c1c-2ccc2c1CCCC2(C)C,Potency,[1],8.49 µM (active)
same,activation,[1],36.5%
same,viability,[2],97.6%
same,Potency,[7],18.6 µM (active)
same,Potency,[8],inactive
same,Potency,[5],inactive
O=C(OCCN1CCOCC1)C1(c2ccccc2)CCCCC1,activation,[1],-19.6%
same,Potency,[6],inactive
CCCOc1ccc(C(=O)OCCN(CC)CC)cc1N,Potency,[1],24.3 µM (active)
same,activation,[1],9.6%
same,viability,[2],101%
same,Potency,[3],inactive
same,Potency,[7],inactive
same,Potency,[9],inactive
same,Potency,[8],inactive
same,Potency,[5],inactive

# Source: PubChem BioAssay (NCATS)
